According to the supplement of paper PMC9694430:

Experiments:
Assay in all cases: thermal shift delta Tm vs DMSO control; higher = stronger stabilization (binding)
Conditions in all cases: 12.5 µM; protein concentration 2 µM
[1] = system: LOC_OS01G57100-cb003
Outline: (§1)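 The melting temperature shift given here is a triplicate mean, measured against protein that received only DMSO. Melting temperatures came from Boltzmann fits of differential scanning fluorimetry data on E. coli-expressed, purified rice kinase domain constructs. Each 19.5 μl well contained 2 μM kinase, 100 mM potassium phosphate pH 7.5, 150 mM NaCl, 10% glycerol, 5 × SYPRO Orange and compound in DMSO. Plates were scanned from 25°C to 95°C at 0.05°C/s.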

[2] = system: LOC_OS01G60330-cb001
Outline: as §1

[3] = system: LOC_OS01G60700-cb002
Outline: as §1

[4] = system: LOC_OS01G63280-cb003
Outline: as §1

[5] = system: LOC_OS01G67340-cb003
Outline: as §1

[6] = system: LOC_OS01G70970-cb002
Outline: as §1

[7] = system: LOC_OS02G07810-cb001
Outline: as §1

[8] = system: LOC_OS02G08530-cb003
Outline: as §1

[9] = system: LOC_OS02G14120-cb001
Outline: as §1

[10] = system: LOC_OS02G17970-cb001
Outline: as §1

[11] = system: LOC_OS02G45750-cb003
Outline: as §1

[12] = system: LOC_OS02G54510-cb004
Outline: as §1

[13] = system: LOC_OS03G04050-cb001
Outline: as §1

[14] = system: LOC_OS03G12390-cb001
Outline: as §1

[15] = system: LOC_OS03G27990-cb004
Outline: as §1

[16] = system: LOC_OS03G50450-cb001
Outline: as §1

[17] = system: LOC_OS03G50810-cb003
Outline: as §1

[18] = system: LOC_OS04G35114-cb001
Outline: as §1

[19] = system: T1, LOC_OS04G38480-cb003
T1 sequence (whole entry): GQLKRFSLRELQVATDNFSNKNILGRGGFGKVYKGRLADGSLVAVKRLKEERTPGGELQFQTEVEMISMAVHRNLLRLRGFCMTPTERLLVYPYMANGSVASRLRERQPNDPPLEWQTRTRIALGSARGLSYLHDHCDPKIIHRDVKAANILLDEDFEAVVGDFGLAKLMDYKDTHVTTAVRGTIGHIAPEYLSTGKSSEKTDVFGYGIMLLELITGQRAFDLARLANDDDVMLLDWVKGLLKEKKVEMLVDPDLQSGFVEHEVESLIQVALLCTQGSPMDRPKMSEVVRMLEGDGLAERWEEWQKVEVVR
Outline: as §1

[20] = system: T2, LOC_OS04G41100-cb001
T2 sequence (whole entry): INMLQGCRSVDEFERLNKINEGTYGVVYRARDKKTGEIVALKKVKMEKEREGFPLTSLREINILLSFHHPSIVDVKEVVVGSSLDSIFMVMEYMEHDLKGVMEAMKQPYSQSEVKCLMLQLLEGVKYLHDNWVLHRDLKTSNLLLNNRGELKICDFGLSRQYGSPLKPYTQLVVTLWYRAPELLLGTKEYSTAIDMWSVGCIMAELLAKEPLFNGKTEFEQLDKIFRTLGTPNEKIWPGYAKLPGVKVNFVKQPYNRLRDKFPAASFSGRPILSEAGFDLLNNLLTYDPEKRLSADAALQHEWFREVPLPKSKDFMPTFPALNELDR
Outline: as §1

Compound | thermal shift delta Tm [1] | thermal shift delta Tm [2] | thermal shift delta Tm [3] | thermal shift delta Tm [4] | thermal shift delta Tm [5] | thermal shift delta Tm [6] | thermal shift delta Tm [7] | thermal shift delta Tm [8] | thermal shift delta Tm [9] | thermal shift delta Tm [10] | thermal shift delta Tm [11] | thermal shift delta Tm [12] | thermal shift delta Tm [13] | thermal shift delta Tm [14] | thermal shift delta Tm [15] | thermal shift delta Tm [16] | thermal shift delta Tm [17] | thermal shift delta Tm [18] | thermal shift delta Tm [19] | thermal shift delta Tm [20]
CO[C@@H](C(=O)N1Cc2[nH]nc(NC(=O)c3ccc(N4CCN(C)CC4)cc3)c2C1)c1ccccc1 | 0.28 °C | 1.12 °C | 0.4 °C | 0.57 °C | -0.26 °C | 1.38 °C | 0.65 °C | 0.25 °C | 9.66 °C | 0.37 °C | 6.97 °C | 0.95 °C | 0.25 °C | 4.21 °C | 0.41 °C | -0.04 °C | 3.61 °C | 4.16 °C | 2.5 °C | 1.51 °C
Oc1cc(O)cc(/C=C/c2ccc(O)c(O)c2)c1 [Piceatannol] | -0.61 °C | 1.29 °C | 1.12 °C | 1.07 °C | 0.13 °C | 0.59 °C | 1.77 °C | 1.3 °C | 0.89 °C | 1.38 °C | -0.87 °C | 0.68 °C | 0.78 °C | -0.65 °C | 0.48 °C | 0.23 °C | 0.47 °C | 0.4 °C | 1.45 °C | 0.8 °C
Cc1[nH]c(/C=C2\C(=O)Nc3ccc(S(=O)(=O)Cc4c(Cl)cccc4Cl)cc32)c(C)c1C(=O)N1CCC[C@@H]1CN1CCCC1 | 1.04 °C | 1.52 °C | 0.53 °C | 0.78 °C | 0.73 °C | 0.57 °C | 0.8 °C | 3.7 °C | 7.86 °C | 0.39 °C | 0 °C | 0.51 °C | 0.3 °C | 4.07 °C | 0.43 °C | 0.47 °C | 0 °C | 7.26 °C | 2.55 °C | 0.74 °C
CC(C)n1nc(-c2cc3cc(O)ccc3[nH]2)c2c(N)ncnc21 [Torkinib (PP242)] | 0.56 °C | 1.53 °C | 1.1 °C | 3.14 °C | 1.04 °C | 0.66 °C | 0.64 °C | 0.63 °C | 0.74 °C | 0.57 °C | 1.42 °C | 0.85 °C | 0.29 °C | 2.95 °C | 0.64 °C | 0.48 °C | 0.71 °C | 5.09 °C | 1.25 °C | 0.2 °C
COc1nccnc1NS(=O)(=O)c1ccc(NC(=O)/C=C/c2ccc([N+](=O)[O-])s2)cc1 [Necrosulfonamide] | -1.39 °C | 1.46 °C | 1.17 °C | 0.16 °C | 0.36 °C | -0.61 °C | 1.4 °C | 0.83 °C | -0.66 °C | 2.48 °C | -0.78 °C | 0.22 °C | 0.43 °C | -0.66 °C | 1.32 °C | -0.09 °C | 0.29 °C | 1.14 °C | 0.24 °C | -0.12 °C
COc1ccc2c(c1)[C@]1(C[C@H]1c1ccc3c(/C=C/c4ccc(CN5C[C@@H](C)O[C@@H](C)C5)cc4)n[nH]c3c1)C(=O)N2 | 2.82 °C | -0.26 °C | 0.64 °C | 1.2 °C | 2.12 °C | 2.01 °C | -0.49 °C | 1.45 °C | 7.54 °C | 0.31 °C | 9.37 °C | -0.19 °C | 0.73 °C | 0.7 °C | 0.36 °C | 0.66 °C | 4.68 °C | 4.47 °C | 4.28 °C | 0.19 °C
Cc1cc(Nc2cc(CN3CCOCC3)c3nc(C)c(Cc4ccc(Cl)cc4F)n3n2)n[nH]1 | 0.41 °C | 3.94 °C | -0.8 °C | 0.12 °C | 1.73 °C | 1.25 °C | 0.19 °C | 0.8 °C | 8.86 °C | -0.03 °C | 3.56 °C | 3.12 °C | -0.22 °C | 1.36 °C | 0.01 °C | 0.47 °C | 4.81 °C | 2.03 °C | 2.46 °C | 3.22 °C
COc1cc2nccc(Oc3ccc(NC(=O)NC4CC4)c(Cl)c3)c2cc1C(N)=O [Lenvatinib (E7080)] | -0.21 °C | 1.52 °C | 1.38 °C | 0.36 °C | -0.21 °C | 0.67 °C | 0.65 °C | 1.11 °C | 0.02 °C | 0.27 °C | 0.65 °C | 0.49 °C | 0.79 °C | -0.1 °C | 0.31 °C | 0.39 °C | 0.26 °C | 1.09 °C | 0.48 °C | 0.18 °C
O=C1NC(=O)[C@@H](c2cn3c4c(cccc24)CCC3)[C@@H]1c1c[nH]c2ccccc12 [Tivantinib (ARQ 197)] | 1.7 °C | 0.74 °C | 0.02 °C | 0.24 °C | 0.37 °C | 0.39 °C | 0.91 °C | 0.76 °C | 0.16 °C | 0.24 °C | 0.51 °C | 0.03 °C | 0.44 °C | -0.01 °C | 0.43 °C | 0.17 °C | 0.07 °C | 0.51 °C | 0.13 °C | 0.36 °C
CN1CC(O)C2=C/C(=N/NC(N)=O)C(=O)C=C21 (stereo not given) [Carbazochrome] | -0.08 °C | 0.07 °C | 0.11 °C | -0.22 °C | -0.39 °C | 0.31 °C | -0.8 °C | 0.45 °C | 0.37 °C | -0.48 °C | 0.38 °C | 0.29 °C | 0.65 °C | 0.05 °C | 0.64 °C | 0.96 °C | 0.41 °C | -0.02 °C | 0.38 °C | 0.2 °C
COc1cc(N2CCC(N)CC2)ccc1Nc1ncc(Cl)c(-c2c[nH]c3ccccc23)n1 | 5.66 °C | 7.59 °C | 2.23 °C | 0.87 °C | 0.6 °C | 6.87 °C | 1.19 °C | 7.02 °C | 9.17 °C | 1.36 °C | 2.46 °C | 1.23 °C | 0.85 °C | 14.1 °C | 5.3 °C | 8.66 °C | 6.42 °C | 3.73 °C | 4.68 °C | 1.54 °C
